Laboratory results taken from publication PMC6792352, “Limited Chemical Structural Diversity Found to Modulate Thyroid Hormone Receptor in the Tox21 Chemical Library” (Environmental Health Perspectives, 2019).
Structures can show the parent of a compound that is named as a salt.

tested on: thyroid hormone receptor (endogenous TRα and TRβ); parameters: species or system GH3-TRE-Luc (rat pituitary); GH3-TRE-Luc luciferase reporter, antagonist mode against 1 nM T3, loss of signal, qHTS; conditions: read-out: Average AC50 (uM) GH3-TRE-Antag, antagonist mode, 1 nM T3, no GH3 cytotoxicity hit

Point of comparison: COc1cccc(C(=O)NN(C(=O)c2cc(C)cc(C)c2)C(C)(C)C)c1C [Methoxyfenozide], AC50 55.4 µM. Against it:
- Cc1ccccc1C(=O)Nc1cccc(OC(C)C)c1 [Mepronil] — within 1.5-fold, 48.2 µM
- CCC(C)c1cc(C(C)(C)C)c(O)c(C(C)(C)C)c1 (stereo not shown) [4-(Butan-2-yl)-2,6-di-tert-butylphenol] — 2.3-fold lower, 23.6 µM
- CCOc1cc(N)c(Cl)cc1C(=O)NCC1CN(Cc2ccc(F)cc2)CCO1 (stereo not shown) [Mosapride citrate] — within 1.5-fold, 43.4 µM
